# Measurements: PubChem BioAssay AID651739 (Broad Institute, 2012)
# The whole screen tested about 5,600 compounds, of which about 4,100 (73%) were called active. Another 4% or so got no clear call; they are omitted. So high a share suggests a set chosen from earlier hits. Not all results are given here. A number with no mark means an inactive call.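 How the source made its calls: active means mean replicate inhibition above about 95% and at least 55% of replicates individually reaching it (limit read from the data); inconclusive means only one of the two criteria is met; inactive means neither criterion is met.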
# Assay: blockers of Trypanosoma cruzi growth in host cells – cell-based, NIH3T3 host, beta-gal parasite, luminescence, cherry-pick, confirmation (AID 651739)
# Conditions: T. cruzi beta-gal in NIH3T3, GalScreen luminescence, 90 h; at 8.35 µM; stronger effect = higher value
row,SMILES,inhibition
1,C[C@@H]1CCCCO[C@H](CN(C)S(=O)(=O)c2ccc(F)cc2)[C@H](C)CN([C@@H](C)CO)C(=O)c2cc(NS(=O)(=O)c3ccccc3)ccc2O1,109% (active)
2,O=C(c1ccccc1F)N1C[C@H]2[C@@H](c3ccccc31)[C@@H](CO)N2C(=O)c1ccc(F)cc1,46.6%
3,C[C@H](CO)N1C[C@H](C)[C@@H](CN(C)S(=O)(=O)c2ccccc2)Oc2ncc(C#Cc3ccccc3F)cc2C1=O,111% (active)
4,CC(=O)N(C)C[C@@H]1[C@@H](c2ccc(-c3ccccc3F)cc2)[C@@H](CO)N1C(C)=O,19.8%
5,C[C@@H]1CN([C@H](C)CO)S(=O)(=O)c2ccc(C3=CCCC3)cc2O[C@H]1CN(C)Cc1ccccc1F,99.3% (active)
6,O=C(Nc1ccccc1F)N1CCCCN2[C@H](CO)[C@@H](c3ccc(-c4cccnc4)cc3)[C@H]2C1,61.1%
7,O=C(c1cccc(F)c1)N1CCCCN2[C@H](CO)[C@H](c3ccc(-c4ccncc4)cc3)[C@H]2C1,95.2% (active)
8,C[C@@H]1CN([C@H](C)CO)S(=O)(=O)c2ccc(C#C[C@@H](C)O)cc2O[C@@H]1CN(C)Cc1ccc(-c2ccccc2)cc1,96.5% (active)
9,C[C@@H]1CN([C@H](C)CO)C(=O)c2cccc(NC(=O)c3ccc(-c4nccs4)cc3)c2O[C@@H]1CN(C)C(=O)Nc1ccc(C(F)(F)F)cc1,104% (active)
10,O=C(Nc1cc(Cl)cc(Cl)c1)N[C@H]1CC[C@@H](CCNS(=O)(=O)c2cccc(F)c2)O[C@H]1CO,113% (active)
11,N#C[C@H]1[C@@H](c2ccc(C3=CCCCC3)cc2)[C@@H](CO)N1C(=O)NC1CCCCC1,105% (active)
12,COCC(=O)N1CC[C@@H]2[C@@H](CO)Nc3ccc(-c4cccc(C#N)c4)cc3[C@@H]21,111% (active)
13,C[C@@H]1CCCCO[C@H](CN(C)C(=O)Nc2cccc3ccccc23)[C@H](C)CN([C@H](C)CO)C(=O)c2cc(NS(=O)(=O)c3cccs3)ccc2O1,103% (active)
14,CC(C)NC(=O)N(C)C[C@H]1OCc2cn(nn2)CCCC(=O)N([C@@H](C)CO)C[C@H]1C,2.94%
15,C[C@@H]1CN([C@H](C)CO)S(=O)(=O)c2ccc(C#CC3CCCC3)cc2O[C@@H]1CN(C)Cc1cccnc1,98.8% (active)
16,COc1ccc(S(=O)(=O)Nc2ccc3c(c2)C(=O)N([C@@H](C)CO)C[C@H](C)[C@@H](CN(C)Cc2ccc(C(F)(F)F)cc2)O3)cc1,88.7%
17,C[C@H]1CN([C@@H](C)CO)S(=O)(=O)c2ccc(C#Cc3cccc(F)c3)cc2O[C@@H]1CN(C)S(=O)(=O)c1cn(C)cn1,102% (active)
18,O=S(=O)(c1ccc(F)cc1)N1CCCCN2[C@H](C1)[C@H](c1ccc(C3=CCCCC3)cc1)[C@@H]2CO,106% (active)
19,N#Cc1cccc(-c2ccc([C@H]3[C@H](CO)N4CCCCN(C(=O)Nc5cccc(F)c5)C[C@@H]34)cc2)c1,94.2%
20,CC(C)(C)[S@@](=O)N1Cc2cc(C(=O)NCc3ccc4c(c3)OCO4)nc(-c3cccc(-c4ccccc4)c3)c2[C@H]1CCO,105% (active)
21,C[C@H]1CN([C@@H](C)CO)C(=O)c2cccc(NS(=O)(=O)c3cn(C)cn3)c2O[C@@H]1CN(C)CC1CCCCC1,46.2%

row,SMILES,inhibition
1,C[C@H](CO)N1C[C@H](C)[C@@H](CN(C)S(=O)(=O)c2ccccc2F)Oc2ncc(C#Cc3ccccc3F)cc2C1=O,106% (active)
2,CC(C)NC(=O)Nc1ccc2c(c1)C(=O)N([C@@H](C)CO)C[C@H](C)[C@H](CN(C)S(=O)(=O)c1ccc(Cl)cc1)OCCCC[C@H](C)O2,104% (active)
3,CCS(=O)(=O)N1CCCCN2[C@@H](CO)[C@@H](c3ccc(-c4ccccc4)cc3)[C@@H]2C1,102% (active)
4,C[C@H](CO)N1C[C@H](C)[C@@H](CN(C)C(=O)C2CCCCC2)Oc2cc(-c3ccccc3)ccc2S1(=O)=O,107% (active)
5,Cc1ccc(S(=O)(=O)N(C)C[C@@H]2Oc3ncc(-c4cc5ccccc5o4)cc3C(=O)N([C@H](C)CO)C[C@@H]2C)cc1,105% (active)
6,COc1ccc(C#Cc2ccc([C@@H]3[C@@H](CO)N4CCCCN(C(=O)c5ccncc5)C[C@@H]34)cc2)cc1,80.6%
7,C/C=C/c1ccc([C@H]2[C@H]3CN(S(=O)(=O)c4ccccc4)CCCCN3[C@H]2CO)cc1,105% (active)
8,CC(C)CC#Cc1ccc2c(c1)O[C@H](CN(C)Cc1ccccc1F)[C@@H](C)CN([C@@H](C)CO)S2(=O)=O,96.7% (active)
9,C[C@@H]1CN([C@H](C)CO)C(=O)c2cc(NS(C)(=O)=O)ccc2O[C@@H](C)CCCCO[C@H]1CN(C)S(=O)(=O)c1cn(C)cn1,-9.98%
10,O=C(CN1CCOCC1)N1CCCCN2[C@H](CO)[C@H](c3ccc(-c4ccccc4)cc3)[C@@H]2C1,73.7%
11,N#Cc1ccc(-c2ccc3c(c2)[C@@H]2[C@@H](CCN2C(=O)Cc2ccncc2)[C@@H](CO)N3)cc1,112% (active)
12,CN(C)C(=O)c1ccc(-c2ccc3c(c2)[C@H]2[C@H](CCN2C(=O)c2ccc4c(c2)OCO4)[C@H](CO)N3)cc1,100% (active)
13,COc1ccc(NC(=O)N2CC[C@@H]3[C@@H](CO)N(C)c4ccc(-c5cccc(F)c5)cc4[C@@H]32)cc1,100% (active)
14,C[C@@H](O)C#Cc1ccc([C@@H]2[C@H](CO)N3CCCCN(S(=O)(=O)c4ccccc4)C[C@@H]23)cc1,62.6%
15,C[C@@H]1CCCCO[C@@H](CN(C)Cc2ccc(C(F)(F)F)cc2)[C@@H](C)CN([C@H](C)CO)C(=O)c2cc(NC(=O)Nc3ccccc3)ccc2O1,105% (active)
16,C[C@H](CO)N1C[C@H](C)[C@H](CN(C)Cc2ccc(C(F)(F)F)cc2)OCCCC[C@H](C)Oc2ccc(NS(=O)(=O)c3ccc(Cl)cc3)cc2C1=O,91.8%
17,COc1cccc(S(=O)(=O)N2CCCCN3[C@H](CO)[C@H](c4ccc(-c5ccncc5)cc4)[C@H]3C2)c1,110% (active)
18,Cc1ccccc1S(=O)(=O)N1CC[C@H]2[C@H](CO)Nc3ccc(-c4cccc(F)c4)cc3[C@H]21,105% (active)
19,COc1ccc(S(=O)(=O)Nc2ccc3c(c2)C(=O)N([C@H](C)CO)C[C@@H](C)[C@@H](CN(C)CC2CCCCC2)OCCCC[C@@H](C)O3)cc1,91.5%
20,C[C@@H]1CCCCO[C@H](CN(C)Cc2ccccc2)[C@H](C)CN([C@H](C)CO)C(=O)c2cc(NS(=O)(=O)c3ccc(Cl)cc3)ccc2O1,99.5% (active)
21,C[C@H](CO)N1C[C@H](C)[C@H](CN(C)C(=O)Nc2ccc(C(F)(F)F)cc2)OCCCC[C@H](C)Oc2ccc(NC(=O)C3CCCCC3)cc2C1=O,109% (active)

row,SMILES,inhibition
1,Cc1cccc(-c2ccc([C@H]3[C@@H](CO)N4CCCCN(Cc5cncnc5)C[C@H]34)cc2)c1,84.9%
2,C[C@H](CO)N1C[C@H](C)[C@H](CN(C)Cc2ccncc2)Oc2cc(-c3ccncc3)ccc2S1(=O)=O,92.9%
3,COc1ccc(CN(C)C[C@H]2OCCCC[C@H](C)Oc3ccc(NC(=O)Nc4ccc5c(c4)OCO5)cc3C(=O)N([C@H](C)CO)C[C@@H]2C)cc1,100% (active)
4,C[C@@H]1CN([C@@H](C)CO)C(=O)c2cc(NC(=O)Cc3ccccc3)ccc2O[C@@H]1CN(C)Cc1ccc(Oc2ccccc2)cc1,99.9% (active)
5,OC[C@@H]1[C@H](c2ccc(C#CC3CC3)cc2)[C@@H]2CN(CCC(F)(F)F)CCCCN12,105% (active)
6,C[C@@H]1CN([C@@H](C)CO)S(=O)(=O)c2ccc(-c3cccc(F)c3)cc2O[C@@H]1CN(C)S(=O)(=O)c1ccccc1,104% (active)
7,C[C@@H]1CCCCO[C@H](CN(C)Cc2ccccc2)[C@@H](C)CN([C@@H](C)CO)C(=O)c2cc(NC(=O)Nc3ccc(F)cc3)ccc2O1,101% (active)
8,CN1C(=O)c2cc(NC(=O)c3cnccn3)ccc2OC[C@@H]2O[C@H](CC(=O)N[C@@H]3CCN(Cc4ccccc4)C3)CC[C@@H]21,99.8% (active)
9,O=C(NCC1CCCCC1)[C@H]1[C@H](CO)[C@H]2Cn3c(cccc3=O)[C@H]2N1C(=O)CC1CC1,43%
10,Cc1cc(C(=O)Nc2cccc3c2O[C@@H](CN(C)Cc2ccc(C(=O)Nc4ccccc4N)cc2)[C@H](C)CN([C@@H](C)CO)C3=O)n(C)n1,105% (active)
11,COCCNC[C@@H]1[C@H](c2ccccc2)[C@H](CO)N1c1nc(C)c(C)s1,95.7% (active)
12,C[C@@H]1CN([C@H](C)CO)C(=O)c2cc(NS(=O)(=O)c3cccs3)ccc2O[C@@H](C)CCCCO[C@@H]1CN(C)S(=O)(=O)c1ccc(Cl)cc1,101% (active)
13,C[C@@H]1CN([C@@H](C)CO)C(=O)c2cc(NC(=O)C3CCCCC3)ccc2O[C@@H](C)CCCCO[C@H]1CN(C)Cc1ccncc1,97.3% (active)
14,C[C@@H]1CN([C@@H](C)CO)S(=O)(=O)c2ccc(-c3ccncc3)cc2O[C@@H]1CN(C)C(=O)Nc1ccc(F)cc1,100% (active)
15,CC(C)CC#Cc1ccc2c(c1)O[C@H](CN(C)Cc1ccncc1)[C@H](C)CN([C@H](C)CO)S2(=O)=O,97.8% (active)
16,CN(C)C(=O)c1ccc(-c2ccc([C@H]3[C@@H](CO)N4CCCCN(CC5CC5)C[C@H]34)cc2)cc1,90%
17,O=C(Nc1cccc(F)c1)N1CCCCN2[C@H](CO)[C@H](c3ccc(C#CC4CC4)cc3)[C@@H]2C1,109% (active)
18,COc1ccccc1-c1ccc2c(c1)O[C@H](CN(C)S(=O)(=O)c1ccc(C)cc1)[C@@H](C)CN([C@H](C)CO)S2(=O)=O,93.9%
19,C[C@@H]1CN([C@H](C)CO)C(=O)c2cc(C#CC3CCCCC3)cnc2O[C@@H]1CN(C)C(=O)NC1CCCC1,103% (active)
